# Data from PubChem BioAssay.
# Active and inactive are the calls of the source. Unless noted, the rule behind the calls is not given here.
# What was measured:
# [1] = system: XIP peptide (Xip251-270) binding; experiment: small-molecule binders of XIP peptide, primary screen, biochemical, small-molecule microarray, fluorescence 635/667 nm, 0.1 µg/mL protein (AID 1182); conditions: fluorescent protein binding, 635 nm, higher = more signal, called active from +8 up or from −8 down
# XIP peptide (Xip251-270) = experiment: small-molecule binders of XIP peptide, primary screen, biochemical, small-molecule microarray, fluorescence 635/667 nm, 0.5 µg/mL protein (AID 1183); conditions: small-molecule microarray binding, fluorescence 635 nm; higher = more signal
# [2] = Plasmodium falciparum growth inhibition, primary screen, strain 3D7, DAPI fluorescence, 100 nL (AID 1184);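 note: parasites grown inside human red blood cells in medium with human serum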; conditions: P. falciparum 3D7 growth, 3 d, higher = more signal
# [3] = target: Homeobox protein Hox-A13 (Mus musculus) (UniProt Q62424); experiment: inhibitors of HoxA13-DNA binding, primary screen, biochemical, fluorescence polarization, labeled oligonucleotide (AID 1185); conditions: 15 min, higher = more signal, called active from +8 up or from −8 down
# Sequence of Homeobox protein Hox-A13 (Mus musculus) (Q62424 whole entry, looked up): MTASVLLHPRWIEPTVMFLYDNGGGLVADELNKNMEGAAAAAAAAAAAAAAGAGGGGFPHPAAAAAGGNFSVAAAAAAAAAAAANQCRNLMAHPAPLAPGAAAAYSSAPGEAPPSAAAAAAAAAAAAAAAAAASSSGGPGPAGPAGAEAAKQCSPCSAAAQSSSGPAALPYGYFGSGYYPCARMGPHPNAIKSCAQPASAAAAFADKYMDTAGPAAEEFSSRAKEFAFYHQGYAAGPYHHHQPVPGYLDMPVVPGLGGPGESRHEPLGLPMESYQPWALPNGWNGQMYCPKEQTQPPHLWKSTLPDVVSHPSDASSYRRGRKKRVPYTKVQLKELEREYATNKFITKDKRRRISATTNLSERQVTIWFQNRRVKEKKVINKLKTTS
# [4] = inhibitors of hydroxyurea-induced Chk1 phosphorylation, primary screen, imaging, HeLa, phospho-Chk1 antibody, percent positive cells (AID 1186); conditions: hydroxyurea-induced phospho-Chk1 immunofluorescence imaging, higher = more signal
# [5] = inhibitors of hydroxyurea-induced Chk1 phosphorylation, primary screen, imaging, HeLa, phospho-Chk1 nuclear intensity (AID 1187); conditions: hydroxyurea-induced phospho-Chk1 immunofluorescence imaging, higher = more signal
SMILES,composite z-score [1],composite z-score (XIP peptide (Xip251-270)),z-score [2],z-score [3],z-score [4],z-score [5]
CC(C)CCC[C@@H](C)[C@H]1CC[C@@]2(C)C3=C(CC[C@]12C)[C@@]1(C)CC[C@H](OC(=O)c2ccc(Br)cc2)C(C)(C)C1CC3 (stereo partly specified),-0.349 (inactive),-0.198,0.665,-0.708 (inactive),0.0833 (inactive),0.377 (inactive)
COC1(C)CN(Cc2ccccc2Br)[C@H](/C=C/c2ccccc2)[C@H](Cc2ccccc2)O1 (stereo partly specified),-0.181 (inactive),-0.13,0.502,0.471 (inactive),-1.6 (inactive),-2.34 (inactive)
CC(C)(C)OC(=O)CC[C@@]1(C(=O)O)N=C(c2ccc(OCCCO)cc2)O[C@@H]1c1ccccc1,0.0877 (inactive),0.84,0.274,-2.94 (inactive),-0.0016 (inactive),0.18 (inactive)
CC(C)C(O)C1C=CC2C(=O)N(C)C(=O)C2N1N(c1ccccc1)c1ccccc1 (stereo unspecified),0.618 (inactive),0.123,0.0202,-4.48 (inactive),0.307 (inactive),0.0802 (inactive)
O=C1O[C@@H](c2ccccc2)[C@@H](c2ccccc2)N2[C@@H](c3ccccc3OCCO)[C@]3(C(=O)Nc4ccc(C#CCCO)cc43)[C@@H](C(=O)Nc3nc4ccccc4s3)[C@H]12,0.767 (inactive),0.698,-2.14,-2.2 (inactive),-0.0607 (inactive),0.0274 (inactive)
NC(N)=NCc1cn(CCc2c[nH]c3ccccc23)nn1,1.35 (inactive),0.937,0.743,-2.09 (inactive),0.568 (inactive),-0.248 (inactive)
CN(C)CCCCNC(=O)[C@H]1C[C@H]2C(=O)N3CCC[C@H]3C(=O)N2[C@H]1c1ccc(O)cc1,-0.301 (inactive),0.538,-1.25,-0.12 (inactive),0.331 (inactive),0.513 (inactive)
CC(C)(C)N1CC=CC23O[C@@H]4C=CCOC(=O)[C@@H]4[C@H]2C(=O)N(CCCO)[C@@H]3C1=O (stereo partly specified),-0.466 (inactive),-0.825,-1.87,-3.12 (inactive),-0.263 (inactive),-0.327 (inactive)
O=c1cccc(-c2ccc(C(F)(F)F)cc2)o1,0.338 (inactive),-0.256,1.39,-1.7 (inactive),0.264 (inactive),0.197 (inactive)
COC(=O)[C@@]1(Cc2ccccc2)[C@H]2c3cc(C(=O)N4CCCC4)n(Cc4cc(F)cc5c4OCOC5)c3C[C@H]2CN1C(=O)c1ccccc1,0.766 (inactive),0.828,-1.65,-5.42 (inactive),0.189 (inactive),0.435 (inactive)
COCCOC(=O)N1C(=O)[C@@]2(c3cc(C#CC4(O)CCCCCC4)ccc31)[C@H](C(N)=O)[C@H]1C(=O)O[C@H](c3ccccc3)[C@H](c3ccccc3)N1[C@@H]2c1ccccc1OCCO,-0.0203 (inactive),0.792,-2.19,-1.56 (inactive),0.276 (inactive),0.217 (inactive)
O=C1O[C@@H](c2ccccc2)[C@@H](c2ccccc2)N2[C@@H](c3ccc(O)cc3)[C@]3(C(=O)Nc4ccc(C#CC5=CCCCC5)cc43)[C@@H](C(=O)N3CCN(c4ncccn4)CC3)[C@H]12,-0.168 (inactive),0.657,-1.97,0.676 (inactive),-0.0981 (inactive),-0.0223 (inactive)
O=C(NC1CC1)[C@@H]1c2ccccc2C(=O)N(Cc2ccccc2)[C@H]1c1ccc(CO)cc1,1.38 (inactive),0.752,-1.55,-2.86 (inactive),-0.556 (inactive),-0.679 (inactive)
C=C(/C(=C/C[C@@H](OC(=O)c1ccncc1)c1ccc(OCCO)cc1)c1cc(C(=O)OC)ccc1OC)C(C)C,0.281 (inactive),0.309,-2.78,-3.5 (inactive),-0.899 (inactive),-0.125 (inactive)
C=CC[C@H](OC(=O)Nc1ccc(OC)cc1)c1ccc(O)c2ccccc12,-0.104 (inactive),0.616,-1.36,-0.0657 (inactive),0.936 (inactive),0.821 (inactive)
O=C1OCC=C[C@H]2OC34C=CCN(c5ccc(Cl)cc5)C(=O)[C@H]3N(CCCCCO)C(=O)[C@@H]4[C@@H]12 (stereo partly specified),-0.0492 (inactive),-0.192,-0.826,-3.66 (inactive),-0.11 (inactive),-0.281 (inactive)

SMILES,composite z-score [1],composite z-score (XIP peptide (Xip251-270)),z-score [2],z-score [3],z-score [4],z-score [5]
C=CC[C@@]1(C(=O)N2CCCCC2)N=C(c2ccc(OCCCO)cc2)O[C@@H]1c1ccccc1,0.0703 (inactive),0.735,-2.09,-5.99 (inactive),-0.377 (inactive),-0.146 (inactive)
COCCOC(=O)N1C(=O)[C@@]2(c3cc(C#CCC(C(=O)OC)C(=O)OC)ccc31)[C@H](c1ccc(OCCO)cc1)N1[C@H](c3ccccc3)[C@H](c3ccccc3)OC(=O)[C@H]1[C@@H]2C(=O)N1CCN(c2ncccn2)CC1,1.42 (inactive),0.824,-2.25,2.08 (inactive),-0.163 (inactive),-0.0755 (inactive)
C=CCN1Cc2ccccc2C[C@@]2(N=C(c3ccc(OCCCO)cc3)O[C@H]2c2ccccc2)C1=O,0.247 (inactive),0.691,-2.09,-3.98 (inactive),-0.468 (inactive),-0.399 (inactive)
O=C(O)[C@]1(Cc2ccccc2)N=C(c2ccc(OCCCO)cc2)O[C@@H]1c1ccccc1,-0.243 (inactive),0.48,1.24,-4.93 (inactive),0.282 (inactive),0.37 (inactive)
CC(C)(C)OC(=O)CC[C@]1(C(=O)O)N=C(c2ccc(OCCCO)cc2)O[C@H]1c1ccccc1CN=[N+]=[N-],0.109 (inactive),0.405,-0.711,-4 (inactive),-0.287 (inactive),-0.499 (inactive)
[N-]=[N+]=NCc1ccccc1C[C@@]1(C(=O)N2CCCCC2)N=C(c2ccc(OCCCO)cc2)O[C@@H]1c1ccccc1N=[N+]=[N-],1.25 (inactive),0.386,-2.24,-1.84 (inactive),-0.298 (inactive),0.246 (inactive)
NC(=O)NCC#Cc1ccc2c(c1)[C@]1(C(=O)N2)[C@H](c2ccc(O)cc2)N2[C@H](c3ccccc3)[C@H](c3ccccc3)OC(=O)[C@H]2[C@@H]1C(=O)Nc1nc2ccccc2s1,0.541 (inactive),0.453,0.364,0.608 (inactive),-0.275 (inactive),0.0338 (inactive)
CC(C)C[C@@H]1NC(=O)[C@H]2C[C@@H](C(=O)NCCCCCC[N+](C)(C)C)[C@@H](c3cccc(OCCO)c3)N2C1=O,0.506 (inactive),0.748,-0.411,-5.33 (inactive),-0.481 (inactive),-0.503 (inactive)
C=C[C@@H](COC(C)=O)NS(=O)(=O)c1ccc(Br)cc1,0.0525 (inactive),0.113,0.4,0.34 (inactive),-0.249 (inactive),-0.227 (inactive)
COCCOC(=O)N1C(=O)[C@@]2(c3cc(C#CC4=CCCCC4)ccc31)[C@H](C(=O)N1CCN(c3ncccn3)CC1)[C@H]1C(=O)O[C@H](c3ccccc3)[C@H](c3ccccc3)N1[C@@H]2c1ccc(O)cc1,0.481 (inactive),0.685,-1.29,0.446 (inactive),0.247 (inactive),0.0658 (inactive)
C=CCNC(=O)[C@H]1[C@@H]2C(=O)O[C@@H](c3ccccc3)[C@@H](c3ccccc3)N2[C@@H](c2ccccc2OCCO)[C@]12C(=O)N(C(=O)OCCOC)c1ccc(C#CC3=CCCCC3)cc12,0.234 (inactive),0.719,-2.12,0.724 (inactive),0.557 (inactive),1.47 (inactive)
CC(C)(C)OC(=O)CC[C@]1(C(=O)NCCN2CCOCC2)N=C(c2ccc(OCCCO)cc2)O[C@H]1c1ccccc1N=[N+]=[N-],0.716 (inactive),0.864,-1.73,-4.1 (inactive),0.0695 (inactive),0.234 (inactive)
CCOc1cc(C(O)C2C=CC3C(=O)N(C4CCCCC4)C(=O)C3N2Nc2ccc(OC)cc2)ccc1O (stereo unspecified),0.0699 (inactive),0.486,-0.165,-3.99 (inactive),-0.509 (inactive),-0.813 (inactive)
COc1c(C)cc(-c2cc3c(c(-c4ccccc4)n2)[Si](C(C)C)(C(C)C)OC3)cc1C,0.518 (inactive),-0.479,-1.03,-0.238 (inactive),-0.645 (inactive),-0.268 (inactive)
CN(C)CCCNC(=O)[C@@H]1c2ccccc2C(=O)N(CC23CC4CC(CC(C4)C2)C3)[C@H]1c1ccc(CO)cc1,1.18 (inactive),0.824,-2.18,3.41 (inactive),0.595 (inactive),1.05 (inactive)
